Test results reported in PubChem BioAssay AID602382 (Sanford-Burnham Center for Chemical Genomics, 2012).
This is one part of the list. Values without a mark were called inactive. How the calls were made is not given here.

Test: beacon detection-step fluorescence artefacts – biochemical, fluorescent molecular beacon, artefact control for DNMT1 inhibitor project, dose response (AID 602382)
Details: spectral interference counter-screen

Q: For `Cc1c(C(=O)O)cccc1-n1c(C)cc(/C=C2\C(=O)NC(=O)N(c3ccc4c(c3)OCO4)C2=O)c1C`, which IC50 is on record?
A: Its IC50 is > 99 µM.
